Source: PubChem BioAssay (EPA / NIEHS)
Calls of active or inactive are those of the source. Rule for the calls: active = hit-call score of the fitted dose curve at least 0.9, where 1 is the maximum; inactive = score below 0.9.

Legend:
[1] = APR_HepG2_NuclearSize_72hr: Apredica 72-hour HepG2 Assay for Nuclear Size (AID 2282925); conditions: high-content imaging, actives raise or lower the signal
In short: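 Read-out: nuclear diameter from Hoechst 33342 images (ArrayScan, 20x, six fields/well), via cell-cycle image analysis. HepG2 were dosed 0.39–200 uM for 72 hr in 0.5% DMSO. Bidirectional fit relative to DMSO.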

[2] = ATG_CRE_CIS: Attagene CIS-FACTORIAL HepG2 Assay for human cAMP Responsive Element (CRE) binding protein 3 (AID 2282926); conditions: HepG2 CRE cis-reporter, Attagene multiplexed mRNA; actives raise or lower the signal
In short: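 Liver-derived HepG2, transfected with a CRE-containing reporter panel, exposed 24 h; transcript levels sized and quantified by capillary electrophoresis of labelled amplicons; signal changes either way referenced to vehicle.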

[3] = target: CCAAT/enhancer-binding protein beta (Homo sapiens) (UniProt P17676); assay: ATG_C_EBP_CIS: Attagene CIS-FACTORIAL HepG2 Assay for human CCAAT/Enhancer Binding Protein (C/EBP) beta (AID 2282927); conditions: HepG2 Attagene cis-factorial transcription factor reporter; actives raise or lower the signal
CCAAT/enhancer-binding protein beta (Homo sapiens), sequence (P17676 whole entry, looked up): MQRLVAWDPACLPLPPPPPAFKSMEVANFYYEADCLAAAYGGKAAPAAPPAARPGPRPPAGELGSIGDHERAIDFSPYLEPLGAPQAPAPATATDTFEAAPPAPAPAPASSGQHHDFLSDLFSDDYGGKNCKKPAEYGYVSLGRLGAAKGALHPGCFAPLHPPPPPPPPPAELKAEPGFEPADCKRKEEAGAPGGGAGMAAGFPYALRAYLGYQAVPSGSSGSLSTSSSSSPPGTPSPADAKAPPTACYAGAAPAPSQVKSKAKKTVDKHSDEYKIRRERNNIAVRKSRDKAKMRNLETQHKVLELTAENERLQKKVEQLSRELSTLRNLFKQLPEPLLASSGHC
In short: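 HepG2 transiently transfected with multiplexed reporter units under cis-regulatory promoters reporting endogenous C/EBPb activity. After 24 h exposure, reporter mRNA assayed by RT-PCR, fluorescent labelling, HpaI digestion and capillary electrophoresis; bidirectional fitting versus DMSO.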

[4] = ATG_CMV_CIS: Attagene CIS-FACTORIAL HepG2 Assay for human CMV (Internal Marker) (AID 2282928); conditions: HepG2 CMV promoter reporter, transcription factor profiling; actives raise or lower the signal;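 note: endpoint acts as a background internal control marker rather than a target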
In short: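 Readout: fluorescent reporter cDNA fragments separated by capillary electrophoresis after RT-PCR and HpaI cut. Cells: HepG2 carrying transfected cis-promoter reporter constructs, dosed 24 h. Endpoint serves as background internal-marker control, fit bidirectionally versus DMSO.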

[5] = ATG_DR4_LXR_CIS: Attagene CIS-FACTORIAL HepG2 Assay for human Liver X Receptor (LXR), DR4 submotif (AID 2282929); conditions: HepG2 Attagene DR4 cis-reporter, mRNA transcription; actives raise or lower the signal
In short: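 After transient transfection with multiplexed cis-promoter reporter units, HepG2 cells received test chemicals for 24 h. Reporter mRNA induction, detected by fluorescence after RT-PCR and capillary electrophoresis, was scored relative to DMSO.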

[6] = target: Aryl hydrocarbon receptor (Homo sapiens) (UniProt P35869); assay: ATG_Ahr_CIS: Attagene CIS-FACTORIAL HepG2 Assay for human Aryl Hydrocarbon Receptor (Ahr) (AID 2282930); conditions: HepG2 AhR cis-factorial reporter transcription; actives raise or lower the signal
Aryl hydrocarbon receptor (Homo sapiens), sequence (P35869 whole entry, looked up): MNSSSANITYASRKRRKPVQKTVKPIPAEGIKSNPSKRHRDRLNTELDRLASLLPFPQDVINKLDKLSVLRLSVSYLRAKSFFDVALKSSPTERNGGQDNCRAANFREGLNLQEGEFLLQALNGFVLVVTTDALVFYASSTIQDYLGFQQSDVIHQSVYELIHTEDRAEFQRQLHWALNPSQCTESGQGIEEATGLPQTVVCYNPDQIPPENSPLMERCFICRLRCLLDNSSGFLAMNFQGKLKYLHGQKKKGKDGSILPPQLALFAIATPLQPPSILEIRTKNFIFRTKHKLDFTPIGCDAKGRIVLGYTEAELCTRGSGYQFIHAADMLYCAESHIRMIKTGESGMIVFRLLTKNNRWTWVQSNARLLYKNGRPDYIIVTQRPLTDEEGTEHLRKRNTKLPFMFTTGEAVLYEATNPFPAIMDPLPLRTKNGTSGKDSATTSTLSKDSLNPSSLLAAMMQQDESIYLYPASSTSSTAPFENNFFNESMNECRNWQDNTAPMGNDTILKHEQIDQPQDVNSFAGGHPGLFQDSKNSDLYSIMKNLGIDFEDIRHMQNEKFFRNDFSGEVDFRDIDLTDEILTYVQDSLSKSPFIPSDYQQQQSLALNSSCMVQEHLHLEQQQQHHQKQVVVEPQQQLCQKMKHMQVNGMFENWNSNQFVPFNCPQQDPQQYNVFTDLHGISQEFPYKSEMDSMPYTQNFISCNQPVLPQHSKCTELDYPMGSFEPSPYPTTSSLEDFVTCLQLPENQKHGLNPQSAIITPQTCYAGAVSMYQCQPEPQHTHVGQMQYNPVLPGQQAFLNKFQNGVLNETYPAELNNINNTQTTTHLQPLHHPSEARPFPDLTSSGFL
In short: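 HepG2 cells transiently transfected with cis-element-driven multiplexed reporter units; endogenous AhR activity read as reporter mRNA 24 h after dosing, via RT-PCR, 6-FAM labelling, HpaI digestion and capillary electrophoresis. Bidirectional fit relative to DMSO.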

[7] = ATG_AP_1_CIS: Attagene CIS-FACTORIAL HepG2 Assay for human Activator Protein 1 (AP-1) (AID 2282931); conditions: HepG2 Attagene cis-factorial AP-1 reporter mRNA; actives raise or lower the signal
In short: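 After 24 h incubation with test chemical, RNA from transfected HepG2 cells was reverse-transcribed, amplified, fluorescently labelled and digested before capillary electrophoresis. Reporters were driven by cis-regulatory promoters; activity fitted bidirectionally versus DMSO.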

[8] = ATG_AP_2_CIS: Attagene CIS-FACTORIAL HepG2 Assay for human Activator Protein 2 (AP-2) (AID 2282932); conditions: HepG2 AP-2 cis-reporter, Attagene transcription factor profiling; actives raise or lower the signal
In short: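 Read-out: fluorescent reporter mRNA via RT-PCR and capillary electrophoresis, 24 h post-dose in transiently transfected HepG2. Endogenous factors drive cis-promoter reporters; gain or loss of signal fitted bidirectionally against DMSO.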

[9] = ATG_BRE_CIS: Attagene CIS-FACTORIAL HepG2 Assay for human Bone Morphogenetic Protein (BMP) Response Element (BRE) (AID 2282933); conditions: HepG2 BMP response element reporter, Attagene transcription factor profiling; actives raise or lower the signal
In short: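 HepG2 cells transiently transfected with CIS reporter units (endogenous TF activity, BMP response element), dosed 24 h. Reporter mRNA quantified by RT-PCR, fluorescent labelling and capillary electrophoresis; bidirectional fit vs DMSO baseline.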

[10] = target: Retinoic acid receptor alpha (Homo sapiens) (UniProt P10276); assay: ATG_DR5_RAR_CIS: Attagene CIS-FACTORIAL HepG2 Assay for human Retinoic Acid Receptor Alpha (RARE), DR5 submotif (AID 2282934); conditions: HepG2 Attagene cis-factorial RARE DR5 reporter, mRNA; actives raise or lower the signal;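 for AC50: reporter responds to endogenous RAR alpha beta and gamma in HepG2 not RARA alone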
Retinoic acid receptor alpha (Homo sapiens), sequence (P10276 whole entry, looked up): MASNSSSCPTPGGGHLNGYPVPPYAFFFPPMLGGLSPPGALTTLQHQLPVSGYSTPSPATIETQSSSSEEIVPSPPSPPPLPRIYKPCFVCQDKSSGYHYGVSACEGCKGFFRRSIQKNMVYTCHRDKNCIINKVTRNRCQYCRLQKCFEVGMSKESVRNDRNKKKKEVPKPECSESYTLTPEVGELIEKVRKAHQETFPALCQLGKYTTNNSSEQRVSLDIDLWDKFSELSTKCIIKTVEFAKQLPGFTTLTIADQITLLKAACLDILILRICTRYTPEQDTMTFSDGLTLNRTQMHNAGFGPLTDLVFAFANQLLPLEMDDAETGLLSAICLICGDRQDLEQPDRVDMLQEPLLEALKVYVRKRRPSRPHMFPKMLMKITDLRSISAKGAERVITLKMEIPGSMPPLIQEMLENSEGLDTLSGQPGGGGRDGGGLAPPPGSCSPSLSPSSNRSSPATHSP
In short: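 HepG2 cells transiently transfected with multiplexed reporter units; DR5 cis-element drives reporter through endogenous transcription factors. After 24 h dosing, reporter mRNA quantified by RT-PCR, fluorescent labeling, HpaI digestion and capillary electrophoresis; bidirectional fitting versus DMSO.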

[11] = target: Transcription factor E2F1 (Homo sapiens) (UniProt Q01094); assay: ATG_E2F_CIS: Attagene CIS-FACTORIAL HepG2 Assay for human E2F Transcription Factor 1 (AID 2282935); conditions: HepG2 Attagene cis-reporter, E2F reporter RNA transcripts; actives raise or lower the signal
Transcription factor E2F1 (Homo sapiens), sequence (Q01094 whole entry, looked up): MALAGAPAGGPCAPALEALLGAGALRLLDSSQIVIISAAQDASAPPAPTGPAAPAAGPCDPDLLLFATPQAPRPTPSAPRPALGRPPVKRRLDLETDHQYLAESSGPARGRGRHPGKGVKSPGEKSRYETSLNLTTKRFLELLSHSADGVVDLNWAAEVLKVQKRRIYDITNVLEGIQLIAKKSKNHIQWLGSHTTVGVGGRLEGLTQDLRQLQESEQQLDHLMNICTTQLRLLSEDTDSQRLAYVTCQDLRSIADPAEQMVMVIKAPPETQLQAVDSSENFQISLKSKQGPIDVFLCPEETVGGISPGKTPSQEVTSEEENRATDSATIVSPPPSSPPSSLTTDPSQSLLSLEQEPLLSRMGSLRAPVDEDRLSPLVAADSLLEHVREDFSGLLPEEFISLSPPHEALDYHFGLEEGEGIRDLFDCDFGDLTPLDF
In short: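 Transient MRTU transfection of HepG2; 24 h compound exposure; RNA → oligo(dT) RT → PCR → FAM label → HpaI cut → CE fluorescence. Gain/loss of signal fit against DMSO.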

[12] = ATG_E_Box_CIS: Attagene CIS-FACTORIAL HepG2 Assay for human Enhancer Box (E-box) (AID 2282936); conditions: HepG2 E-box cis-reporter transcription, actives raise or lower the signal
In short: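 Transiently transfected HepG2, endogenous TF-driven reporters, 24 h dosing. Readout: RT-PCR plus capillary electrophoresis of fluorescent reporter fragments. Gain or loss of signal fitted bidirectionally against DMSO baseline.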

[13] = ATG_M_61_CIS: Attagene CIS-FACTORIAL HepG2 Assay for M61 Transcription Factor (Internal Marker) (AID 2282937); conditions: HepG2 Attagene CIS-FACTORIAL M61 internal marker reporter; actives raise or lower the signal
In short: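 Using transiently transfected HepG2 liver cells, reporter transcript levels were assessed 24 h post-dosing by RT-PCR and capillary electrophoresis. Changes in either direction were fitted relative to DMSO controls.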

[14] = ATG_EGR_CIS: Attagene CIS-FACTORIAL HepG2 Assay for human Early Growth Response 1 (EGR1) (AID 2282938); conditions: HepG2 Attagene CIS-FACTORIAL EGR reporter mRNA; actives raise or lower the signal
In short: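 Fluorescent capillary-electrophoresis signal of reporter cDNA fragments serves as read-out. HepG2 cells bear transiently transfected cis-promoter reporter units and are exposed 24 h; gain- or loss-of-signal is fitted against DMSO.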

[15] = ATG_M_19_CIS: Attagene CIS-FACTORIAL HepG2 Assay for M19 Transcription Factor (Internal Marker) (AID 2282939); conditions: HepG2 Attagene CIS-FACTORIAL M19 internal marker reporter; actives raise or lower the signal
In short: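 HepG2 cells transiently transfected with cis-regulated multiplexed reporter units, dosed 24 h. Reporter mRNA quantified by RT-PCR and capillary electrophoresis; internal background marker fitted bidirectionally versus DMSO.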

[16] = ATG_ERE_CIS: Attagene CIS-FACTORIAL HepG2 Assay for Estrogen Response Element (ERE) (AID 2282940); conditions: HepG2 ERE cis-reporter, Attagene RNA transcript; actives raise or lower the signal
In short: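 HepG2 cells transiently transfected with multiplexed cis-element reporter units, measuring endogenous transcription factor activity; ERE reporter mRNA quantified after 24 h exposure by RT-PCR, fluorescent labelling, HpaI digestion and capillary electrophoresis. Bidirectional change versus DMSO.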

[17] = ATG_Ets_CIS: Attagene CIS-FACTORIAL HepG2 Assay for human Erythroblast Transformation Specific (ETS) (AID 2282941); conditions: HepG2 ETS cis-reporter transcription, actives raise or lower the signal
In short: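 RT-PCR/capillary electrophoresis fluorescence read-out of reporter mRNA; HepG2 transient multi-reporter transfection; 24 h compound exposure; gain or loss of signal fitted bidirectionally relative to DMSO.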

[18] = target: Hepatocyte nuclear factor 3-beta (Homo sapiens) (UniProt Q9Y261); assay: ATG_FoxA2_CIS: Attagene CIS-FACTORIAL HepG2 Assay for human Forkhead box A2 (FOXA2) (AID 2282942); conditions: HepG2 cis-reporter transcription factor activity, 24 h; actives raise or lower the signal
Hepatocyte nuclear factor 3-beta (Homo sapiens), sequence (Q9Y261 whole entry, looked up, the tested form may be a part): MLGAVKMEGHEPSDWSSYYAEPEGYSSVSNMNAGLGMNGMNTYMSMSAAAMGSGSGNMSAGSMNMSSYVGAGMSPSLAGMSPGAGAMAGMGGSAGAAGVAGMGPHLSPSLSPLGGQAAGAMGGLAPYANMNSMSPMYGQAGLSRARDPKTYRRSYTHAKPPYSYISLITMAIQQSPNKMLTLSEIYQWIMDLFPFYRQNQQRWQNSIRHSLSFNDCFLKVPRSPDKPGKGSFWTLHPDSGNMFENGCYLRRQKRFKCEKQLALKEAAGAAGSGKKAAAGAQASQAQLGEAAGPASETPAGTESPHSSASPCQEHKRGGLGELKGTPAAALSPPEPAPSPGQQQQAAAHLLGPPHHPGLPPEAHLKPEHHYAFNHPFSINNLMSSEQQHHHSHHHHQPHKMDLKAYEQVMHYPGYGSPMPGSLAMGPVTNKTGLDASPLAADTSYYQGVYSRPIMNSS
In short: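 Fluorescence signal of reporter cDNA fragments, separated by capillary electrophoresis, reflects endogenous transcription factor activity in transfected HepG2 after 24 h. Both increases and decreases fitted against DMSO.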

[19] = ATG_FoxO_CIS: Attagene CIS-FACTORIAL HepG2 Assay for human Forkhead box O (FoxO) (AID 2282943); conditions: HepG2 Attagene cis-reporter, FoxO element, mRNA; actives raise or lower the signal
In short: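 HepG2 cells transiently transfected with cis-element-driven reporter units report endogenous FoxO activity. After 24 h chemical exposure, reporter mRNA quantified by RT-PCR, fluorescent labeling, HpaI digestion and capillary electrophoresis; bidirectional fit versus DMSO.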

[20] = ATG_GATA_CIS: Attagene CIS-FACTORIAL HepG2 Assay for human GATA Binding Protein (AID 2282944); conditions: HepG2 GATA cis-element reporter, Attagene multiplex mRNA; actives raise or lower the signal
In short: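 HepG2 cells transiently transfected with multiplexed cis-element reporter units measure endogenous GATA activity; after 24 h compound exposure, reporter mRNA quantified by RT-PCR and capillary electrophoresis. Changes fitted in both directions vs DMSO.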

Measured: AC50

CC(C)Oc1cc(-n2nc(C(C)(C)C)oc2=O)c(Cl)cc1Cl
active: [4] 6.05 µM | [7] 21.8 µM | [9] 50 µM | [10] 0.86 µM | [16] 12.8 µM
inactive: all other assays above

COc1cnc(OC)n2nc(NS(=O)(=O)c3c(OCC(F)F)cccc3C(F)(F)F)nc12
not listed: [10]
inactive: all other assays above

O=C(Nc1ccccc1)Nc1ccnc(Cl)c1
active: [2] 22.5 µM | [3] 50 µM | [4] 26.5 µM | [7] 16.3 µM | [9] 27.8 µM | [10] 88.1 µM | [14] 50 µM | [19] 13 µM
inactive: all other assays above

CC1=C(C(=O)Nc2ccccc2)SCCO1
inactive: all assays above

CCNc1nc(Cl)nc(NC(C)C)n1
not listed: [10]
inactive: all other assays above

COC(=O)C=C(C)OP(=O)(OC)OC
inactive: all assays above

COP(=S)(OC)Oc1nc(Cl)c(Cl)cc1Cl
active: [5] 85.1 µM | [16] 33.5 µM
inactive: all other assays above

C=CC1(C)OC(=O)N(c2cc(Cl)cc(Cl)c2)C1=O (configuration not stated)
not listed: [10]
inactive: all other assays above

C=CCC1=C(C)[C@@H](OC(=O)[C@@H]2[C@@H](C=C(C)C)C2(C)C)CC1=O
active: [2] 7.32 µM | [10] 2.87 µM
inactive: all other assays above
